An excerpt weighted towards active compounds, which were near 5.9% of everything screened.
ATXN viability – reduces viability in counter-screen for ATXN expression inhibitors; S2 cells (HEK-293 line with an ATXN2-luciferase reporter) viability, CellTiter-Fluor protease fluorescence, 24 h; Potency, µM (series often up to 56.7 µM), actives largely listed as cytotoxic; actives 0.49% (n = 400,000); AID 651635; also: nearly all actives have a fitted effect of over 40% in size
HepG2 viability – kills HepG2 cells in TGF-b inhibitor counter-screen; actives 0.76% (n = 410,000); Potency, µM (titrated, usually from 46.1 µM), without a hit: at the top dose activity change, negative = cytotoxicity, usual class: cytotoxic; HepG2 CAGA-GFP viability, ATP luminescence, 18 h
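CellTiter-Glo luminescence gave cytotoxicity after 18 hours at 37 degrees C. The cells were HepG2 CAGA-GFP in 1% FBS DMEM, stimulated with 500 pg/mL TGF-beta after compound addition. %Activity was normalised to no-cell wells (complete cell-killing) and DMSO (no toxicity), and curves were fitted and classified.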
ATXN2 expr inh – inhibitors of ATXN2 expression | HEK-293 ATXN2-luciferase reporter, luminescence, 24 h | Potency, µM (top dose mostly 57 µM), for inactives: top-dose activity change, negative = inhibition, usual class: inhibitors | actives 0.72% (n = 360,000) | AID 1745845; also: % is scaled to controls: 0 for no effect and ±100 for the full control effect; nearly all actives have a fitted effect of over 55% in size
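qHTS (up to 57 uM final) was run with 24 h compound exposure of reporter cells at 37 °C. Each well was multiplexed: SteadyGlo luminescence measured ATXN2-luciferase expression after a fluorogenic Gly-Phe-AFC viability readout (25 uM final).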
KB-V1 cytotox – KB-V1 MDR subline cytotoxicity | KB-V1 MDR cells viability, CellTiter-Glo, 72 h | Potency, µM (highest dose often 46.1 µM), actives largely listed as cytotoxic | actives 3.4% (n = 400,000); also: % is scaled to controls: 0 for no effect and ±100 for the full control effect; nearly all actives have a fitted effect of over 60% in size
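Readout: CellTiter-Glo luminescence, 10 min after addition. Cells: KB-V1 MDR subline, 72 h at 37 degrees C with compound. Analysis: corrected, normalized data fitted to concentration-effect curves.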
TGFb SMAD3 inh – blocks TGF-b signaling; HepG2 CAGA-GFP TGF-b/SMAD3 reporter, GFP fluorescence, 18 h; TGF-beta stimulated, 500 pg/mL final; Potency, µM (top dose mostly 46.1 µM), for inactives: at the top dose activity, negative = inhibition, actives largely listed as inhibitors; actives 1.2% (n = 410,000); also: % is scaled to controls: 0 for no effect and ±100 for the full control effect; nearly all actives have a fitted effect of over 65% in size
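Cell-based qHTS in HEPG2 carrying a CAGA-GFP Smad reporter; compounds added before 500 pg/mL final TGF-beta, 18 h incubation at 37 degrees C, GFP fluorescence quantified per cell by imaging cytometry.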
KB-3-1 tox – kills parental KB-3-1 adenocarcinoma cells | KB-3-1 viability, CellTiter-Glo ATP luminescence, 72 h | Potency, µM (doses to about 46.1 µM), hits mostly cytotoxic | actives 1.4% (n = 400,000) | AID 1347075; also: % is scaled to controls: 0 for no effect and ±100 for the full control effect; nearly all actives have a fitted effect of over 60% in size
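Luminescent ATP read-out (CellTiter-Glo) measures survival of drug-naive KB-3-1 cells after 72 h compound exposure at 37 °C. Titration series was screened from lowest to highest concentration, with DMSO vehicle plates as background controls.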
* = called active by the depositor; i = inactive; ? = inconclusive; / = no result given. Calls follow the shape of the dose curve; as a rule, active = well fitted curve in the direction sought with a large enough effect; inconclusive = small, poorly fitted or top-dose-only effect, or another doubt; inactive = no such curve, though single readings can be large; an effect the other way counts as inactive or inconclusive. Potency is read from the fitted curve at half-maximal effect.

SMILES	ATXN viability	HepG2 viability	ATXN2 expr inh	KB-V1 cytotox	TGFb SMAD3 inh	KB-3-1 tox
CCCC(=O)O[C@]1(C(=O)CC)CC[C@H]2[C@@H]3CCC4=CC(=O)CC[C@]4(C)[C@H]3[C@@H](O)C[C@@]21C	i	/	-17.8%	/	/	/
O=C(O)c1ccc(NC2=C(N3CCOCC3)C(=O)c3ccccc3C2=O)cc1	i	-36.1%	-9.6%	i	-6.0%	i
O=C(/C=C/c1cccs1)NNC(=O)c1cccc([N+](=O)[O-])c1	i	-6.3%	17.1%	i	0.0%	i
NC1=NC(=Nc2cccc(S(N)(=O)=O)c2)c2ccccc21	i	-31.9%	/	i	-2.5%	i
COC(=O)CC1C(=O)NCCN1C(=O)CN1Cc2ccccc2OC(c2ccccc2)C1 (stereo not given)	i	/	/	/	/	/
COc1ccc(NC(=O)c2ccc3ccccc3c2)cc1NS(=O)(=O)c1ccc(F)cc1	i	-12.4%	-0.5%	20.6µM*	-1.3%	i
COc1ccccc1N=C1SC(C(=O)Nc2cccc(Cl)c2Cl)C(N)=C1C(N)=O (stereo not given)	?	2.1%	-18.0%	3.66µM*	-10.1%	?
Cc1ccc(-c2nnc(SCC(=O)Nc3sc(C)c(C)c3C#N)n2C)cc1	i	6.3%	3.6%	i	5.1%	i
COc1ccc(C(=O)c2ccc3oc(-c4ccc(OC)cc4)c(-c4ccc(O)cc4)c3c2)cc1	?	-80.2%	?	?	?	18.4µM*
Cc1ccc(SC(=O)c2c(C)noc2-c2cc(C)on2)cc1	i	-60.5%	2.8%	i	17.8µM*	i
Cc1ccc2c(=O)cc(C(=O)Nc3c(C)n(C)n(-c4ccccc4)c3=O)oc2c1	i	-2.5%	-2.2%	i	0.4%	i
O=c1[nH]c(CCC2CCCC2)nc2ccccc12	i	-2.7%	10.9%	16.4µM*	-16.2%	i
CCOC(=O)C1C(C(=O)OCC)C1(c1ccccc1)c1ccccc1 (stereo not given)	i	-20.2%	-27.1%	10.3µM*	-0.5%	i
CCN(Cc1ccccc1)S(=O)(=O)c1ccc2[nH]c3c(c2c1)CCCCC3	?	-35.8%	?	i	?	i
COC(=O)CNc1c(-c2ccccn2)nc2ccc(Br)cn12	?	-12.2%	0.0%	5.17µM*	-6.7%	i
CC(C)Cn1cc(NC(=O)N2CCN(c3cccc(Cl)c3)CC2)c2ccccc2c1=O	i	-26.7%	-24.6%	i	-11.7%	i
Cc1c(C(=O)N/N=C/c2c(O)ccc3ccccc23)nnn1-c1nonc1N	?	-27.1%	1.58µM*	i	-17.6%	?
CCC1(C2CCN(Cc3cc4ccccc4o3)CC2)NC(=O)N(CC2COc3ccccc3O2)C1=O (stereo not given)	i	/	/	/	/	/
CC(=O)c1c(C)[nH]c(C(=O)N2CCN(c3ccc(F)cc3)CC2)c1C	i	-34.3%	23.0%	?	-13.1%	i
CCOC(=O)c1ccc(NS(=O)(=O)c2ccc(SC)cc2)cc1	i	-20.0%	-2.2%	23.1µM*	?	i
Cc1ccc(CNS(=O)(=O)c2cnc(N)nc2)cc1	/	-0.9%	/	/	-2.0%	/
CC(=O)c1ccc(NC(=O)C2CCC(CNS(=O)(=O)c3cccc4nsnc34)CC2)cc1 (stereo not given)	i	20.2%	-2.2%	i	21.9%	i
CCCC#Cc1ccc2c(c1)O[C@@H](CN(C)Cc1ccc3c(c1)OCO3)[C@H](C)CN([C@@H](C)CO)S2(=O)=O	?	-57.5%	?	?	?	20.6µM*
Cc1nc2oc3c(NCc4ccccn4)ncnc3c2c2c1COC(C)(C)C2	i	-5.6%	-11.2%	2.06µM*	-10.0%	?
O=C(C=Cc1ccc(/C=C/C(=O)Nc2ccc(C3=NCCN3)cc2)cc1)Nc1ccc(C2=NCCN2)cc1	/	/	2.2%	/	/	/
SMILES	ATXN viability	HepG2 viability	ATXN2 expr inh	KB-V1 cytotox	TGFb SMAD3 inh	KB-3-1 tox
S=C(NNc1ccnc2cc(Cl)ccc12)Nc1ccccc1Cl	?	-18.1%	?	?	?	23.1µM*
O=S(=O)(c1ccccc1Br)N(Cc1ccccc1)Cc1ccco1	/	-23.8%	/	/	?	/
Cc1ccc(C)c(NC(=O)c2ccccc2NS(=O)(=O)c2cc([N+](=O)[O-])ccc2C)c1	i	-40.8%	?	i	2.51µM*	20.6µM*
Cc1ccc(CN2CCN(/N=C/c3ccc(C(=O)O)cc3)CC2)c(C)c1	i	-15.8%	-18.0%	i	8.4%	i
CS(=O)(=O)c1ccc2nc(NC(=O)CCS(=O)(=O)c3ccccc3)sc2c1	31.6µM*	7.08µM*	?	i	?	i
O=[N+]([O-])c1ccc(N2CCN(c3ccccc3F)CC2)c(S(=O)(=O)N2CCOCC2)c1	i	-0.8%	-5.1%	7.31µM*	-20.4%	i
CC(=O)c1c(C)[nH]c(C(=O)CSc2nnc(-c3ccco3)n2Cc2ccccc2)c1C	i	-16.8%	-19.2%	18.4µM*	1.2%	i
CNc1cc(C)c(C#N)c2nc3ccccc3n12	/	-3.7%	-28.8%	i	1.5%	i
CCN(CC)S(=O)(=O)c1csc(C(=O)NCc2ccccc2)c1	i	-13.6%	-7.1%	20.6µM*	19.5%	i
CCOC(=O)c1cnc2ccc(C)cc2c1Nc1ccc(N(CC)CC)cc1	/	-28.7%	0.0%	i	?	i
COCCN1C(=O)N[C@@H](c2ccccc2)[C@H](C(C)=O)[C@H]1C	i	16.5%	0.2%	i	1.7%	i
O=C(/C=C/c1ccco1)NC(=S)Nc1ccc(Cl)cn1	i	-0.4%	13.1%	i	-5.4%	i
CC(=NCc1cccc(Cl)c1)c1nc(-c2ccco2)oc1O	i	18.2%	2.2%	i	-10.5%	5.8µM*
Cc1ccc(Cc2c(C3CCCCC3)nc3ccc(Br)cn23)cc1	?	-12.6%	-25.8%	i	?	i
Fc1ccccc1-c1ccc(/C=N/Nc2nc3ccccc3[nH]2)o1	i	-56.6%	/	?	12.6µM*	?
O=C(Nc1ccc2oc(-c3ccncc3)nc2c1)c1cccs1	i	-5.0%	-7.7%	i	0.7%	i
CCOc1ccc(S(=O)(=O)Nc2cc(C)ccn2)c2ccccc12	i	2.6%	-12.2%	18.4µM*	-2.0%	?
CCCn1c(CNC(=O)c2ccccc2)nc2ccccc21	i	0.0%	7.1%	23.1µM*	-27.2%	i
Cc1c(C(=O)N2CCC(C)CC2)c(S(=O)(=O)NCc2ccccc2)c(C)n1C	/	-2.7%	/	/	0.7%	/

Assay outcomes from PubChem.
